Results from the supplement of paper PMC6555819.

Assays:
Experiment in all cases: PBM binding z-score (relative to random genomic background probes); higher = stronger binding; sequences stand for … in GC…GCGATTGACAGCGTAGAATGAAGG
[1] = system: FXR:RXRa (NR concentration 270 nM, RXRa partner concentration 90 nM)
Summary of the method: (§1)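 Binding z-scores take random background probes as their reference. They come from custom Agilent 4×180K protein-binding microarrays incubated 1 h with ligand-free nuclear receptor dimers, with antibodies against each partner (one per run) detecting binding. Scanned fluorescence was regression-normalized.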

[2] = system: LXRa:RXRa (NR concentration 270 nM, RXRa partner concentration 90 nM)
Summary of the method: as §1

[3] = system: LXRa homodimer (NR concentration 270 nM)
Summary of the method: as §1

[4] = system: LXRb:RXRa (NR concentration 270 nM, RXRa partner concentration 90 nM)
Summary of the method: as §1

[5] = system: LXRb homodimer (NR concentration 270 nM)
Summary of the method: as §1

[6] = system: PPARa:RXRa (NR concentration 270 nM, RXRa partner concentration 90 nM)
Summary of the method: as §1

[7] = system: PPARg:RXRa (NR concentration 180 nM, RXRa partner concentration 90 nM)
Summary of the method: as §1

[8] = system: PPARg:RXRa 270nM:90nM, anti-RXR (NR concentration 270 nM, RXRa partner concentration 90 nM)
Summary of the method: as §1

[9] = system: PPARg:RXRa 30nM:10nM, anti-RXR (NR concentration 30 nM, RXRa partner concentration 10 nM)
Summary of the method: as §1

[10] = system: PPARg:RXRa 90nM:30nM, anti-RXR (NR concentration 90 nM, RXRa partner concentration 30 nM)
Summary of the method: as §1

[11] = system: PPARg:RXRa DBDmut IVT, anti-RXR (DBD mutation: RXRa K156A/R161A, NR concentration 270 nM, RXRa partner concentration 90 nM)
Summary of the method: as §1

[12] = system: PPARg:RXRa IVT, anti-PPARg (NR concentration 270 nM, RXRa partner concentration 90 nM)
Summary of the method: as §1

[13] = system: PPARg DBDmut:RXRa IVT, anti-PPARg (DBD mutation: PPARg1 K132A/R137A, NR concentration 270 nM, RXRa partner concentration 90 nM)
Summary of the method: as §1

[14] = system: PPARg DBDmut IVT, anti-PPARg (DBD mutation: PPARg1 K132A/R137A, NR concentration 270 nM)
Summary of the method: as §1

[15] = system: PPARg homodimer (NR concentration 180 nM)
Summary of the method: as §1

[16] = system: PXR:RXRa (NR concentration 270 nM, RXRa partner concentration 90 nM)
Summary of the method: as §1

[17] = system: PXR homodimer (NR concentration 270 nM)
Summary of the method: as §1

[18] = system: RARa:RXR (NR concentration 270 nM, RXRa partner concentration 90 nM)
Summary of the method: as §1

[19] = system: RARa homodimer (NR concentration 270 nM)
Summary of the method: as §1

[20] = system: RARb:RXRa (NR concentration 270 nM, RXRa partner concentration 90 nM)
Summary of the method: as §1

Row | Sequence | PBM binding z-score [1] | PBM binding z-score [2] | PBM binding z-score [3] | PBM binding z-score [4] | PBM binding z-score [5] | PBM binding z-score [6] | PBM binding z-score [7] | PBM binding z-score [8] | PBM binding z-score [9] | PBM binding z-score [10] | PBM binding z-score [11] | PBM binding z-score [12] | PBM binding z-score [13] | PBM binding z-score [14] | PBM binding z-score [15] | PBM binding z-score [16] | PBM binding z-score [17] | PBM binding z-score [18] | PBM binding z-score [19] | PBM binding z-score [20]
1 | TCGAGTAGGTTAGTCGGGGCTTTCAGCCAACATA | -0.154 | -0.116 | -0.783 | -0.0101 | -1.08 | 0.158 | -0.922 | 0.148 | 0.909 | 0.595 | 1.86 | 0.952 | -1.71 | -1.29 | -0.983 | -0.467 | -0.898 | -0.14 | -1.19 | 0.0518
2 | ACTCGGAGGACAAAGGTCAGTGCTACGCCAGTGA | 3.58 | 3.67 | 1.45 | 2.94 | 0.443 | 4.64 | 6.76 | 6.58 | 5.31 | 7.31 | 0.807 | 3.58 | 1.11 | -0.05 | 3.66 | 3.7 | 0.26 | 4.7 | 1.27 | 4.5
3 | CGAACTAGGTCTAGGACAGTGAATCTCCGCACGC | -0.409 | -0.606 | -0.429 | -1.12 | -0.723 | -0.176 | 0.461 | -0.367 | -0.539 | -0.377 | 2.28 | 1.58 | -0.66 | -0.934 | -0.583 | -0.626 | -0.327 | -0.766 | -0.883 | -0.221
4 | TATACAGGGTCAAAGACCAGAGTACGAATGTCGA | 7.01 | 5.81 | 2.11 | 4.83 | 2.31 | 5.9 | 6.65 | 5.94 | 3.43 | 5.01 | 2.05 | 4.19 | 1.75 | 1.67 | 1.9 | 3.65 | 0.419 | 4.04 | 0.668 | 4.25
5 | GCATATAGGTAATACACGGTGAAAGTCCGATTGT | 0.145 | 0.988 | 0.163 | -0.0915 | -0.496 | 0.9 | 0.912 | 0.806 | 0.349 | 0.684 | 3.87 | 2.67 | 0.895 | 1.01 | 0.267 | 0.213 | 0.115 | 0.564 | 0.666 | -0.0307
6 | TCTTGTAGATCAGCAGGTTGAGAAAGCTGGCCAA | 0.242 | 0.0309 | -0.346 | -0.0211 | -0.546 | 0.457 | -0.781 | 1.1 | 2.58 | 1.75 | 1.7 | -0.16 | -1.19 | -1.18 | -0.343 | 0.181 | -0.51 | 0.426 | -0.127 | -0.0315
7 | GCGTCTGGGGCATCAGCAGGTTACCATAACTTAA | -0.332 | -0.363 | -0.529 | 0.524 | -0.962 | 0.996 | 0.169 | 0.239 | -0.644 | -0.174 | 2.39 | 1.72 | -0.946 | -0.371 | 0.169 | -0.00705 | -0.377 | 0.336 | -0.422 | 0.978
8 | TCTTGTAGATCAGCAGGTTAACAAAGCTGGCCAA | 0.321 | 0.368 | -0.313 | 0.507 | -0.6 | 1.21 | 0.102 | 1.77 | 2.61 | 2.21 | 1.62 | 0.747 | -0.763 | -0.365 | 0.0617 | 0.171 | -0.584 | 0.489 | -0.289 | 0.359
9 | AGAACGAAGGCACGCTGAGTTGATAGCAGAGTAG | -0.877 | -0.66 | -0.838 | -1.06 | -0.997 | -0.367 | 0.622 | -0.693 | -0.318 | -0.476 | -0.47 | -0.214 | -0.0465 | -0.623 | -1.17 | -0.449 | -0.696 | -0.468 | -0.886 | -0.566
10 | GCTGCCAGGTCAGGTTGGTCAGCTAACGGGTACG | 1.58 | 0.973 | -0.337 | 0.712 | -0.51 | 1.64 | 0.272 | 0.752 | -0.562 | 0.147 | 0.771 | 1.4 | -0.447 | -1.57 | 0.22 | 0.724 | -0.291 | 1.25 | -0.438 | 3.23
11 | CAAACTAGGTCAAGAAGTCAAAGTCCGCTTCCCG | 3.65 | 2.9 | 0.599 | 1.94 | 0.337 | 4.89 | 7.74 | 6.67 | 4.66 | 6.22 | 7.86 | 8.35 | 2.53 | 3.42 | 2.98 | 1.49 | 0.206 | 2.77 | 0.734 | 4.05
12 | ATCTCTAGGTAACAACTTCAGTGAAAGAGAGGAC | 0.55 | 0.485 | 0.102 | 0.396 | 0.978 | 0.493 | 0.782 | 0.618 | 0.652 | 0.573 | 3.07 | 2.74 | 1.64 | 1.45 | 0.774 | 0.286 | 0.641 | 0.537 | 0.713 | 0.586
13 | AGAACGAGGGCACGCTGAGTTGATACCAGAGTAG | 0.816 | 0.364 | -0.278 | 0.0367 | -0.613 | 1.76 | 2.2 | 1.8 | 0.433 | 1.03 | 4.16 | 3.75 | 0.259 | -0.00374 | 0.189 | 1.25 | 0.342 | 0.748 | -0.804 | 2.36
14 | ATCGCTAGGTAACCAAGTTCAGTGAATGCCGAAC | -0.315 | 0.156 | -0.0176 | -0.126 | -0.754 | 0.318 | -0.0825 | -0.186 | -0.453 | -0.0897 | -0.05 | 0.465 | -0.411 | -0.436 | -0.86 | 1.57 | 1.12 | 0.267 | -0.716 | 0.753
